Records with an inconclusive call do not appear. Where a call stands in place of a potency, no number is given. The source made the active and inactive calls. Calls follow the shape of the full dose curve.
What was measured:
[1] = Primary qHTS for Huh7 cytotoxicity: counterscreen for inhibitors of MERS-S pseudotyped particle cell entry (AID 1479147); conditions: outcome: dose series up to 57.1 µM unless noted
[2] = Primary qHTS for inhibitors of MERS-S pseudo-typed particle cell entry (AID 1479149); conditions: outcome: dose series up to 57.1 µM unless noted; also: nearly all actives have a fitted effect of over 60% in size
[3] = Primary qHTS for Vero E6 cytotoxicity: counterscreen for inhibitors of SARS-S pseudo-typed particle cell entry (AID 1479150); conditions: outcome: dose series up to 57.1 µM unless noted
[4] = Cytotoxicity counterscreen for inhibitors of SARS-CoV-2 cell entry (AID 1645845); conditions: outcome: dose series up to 57.1 µM unless noted; also: nearly all actives have a fitted effect of over 50% in size
Outline: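 ATP-content luminescence (ATPLite 1step, 15 min RT) read after 48 h compound exposure of Expi293F cells stably expressing human ACE2; normalized to cells-only wells and media-only wells.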

[5] = Primary qHTS to identify inhibitors of SARS-CoV-2 cell entry (AID 1645846); conditions: SARS-CoV-2 pseudovirus cell entry assay, luminescence; activity change, negative = inhibition: at 57.1 µM (top of the series) unless noted; also: nearly all actives have a fitted effect of over 45% in size; also: potency is read from the fitted curve at half-maximal effect
Outline: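 HEK293 cells stably expressing human ACE2, pre-treated 1 h with compound, then infected with MLV particles pseudotyped with Wuhan-Hu-1 spike (C-terminal 19-aa truncation). Luciferase luminescence after 48 h at 37 °C, normalised to spike PP and bald PP.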

Row | Compound | Potency [1] | Potency [2] | Potency [3] | Potency [4] | activity change, negative = inhibition [5] | Potency [5]
1 | CCCCC[C@@H](O)CC[C@H]1[C@@H]2Cc3cccc(OCC(=O)O)c3C[C@@H]2C[C@@H]1O | inactive | inactive | inactive | inactive | -4.98% | 
2 | Cc1ccc([C@@H]2O[C@H](CO)[C@@H](O)[C@H](O)[C@H]2O)cc1Cc1ccc(-c2ccc(F)cc2)s1 | inactive | inactive | inactive | inactive |  | 17.8 µM (active)
